Assay results reported in the supplement of paper PMC8728848.
This excerpt belongs to a sample that is enriched for the strongest signals.

Columns and labels:
Test in all cases: glycan array binding signal (z-score within array); higher = stronger binding
Conditions in all cases: glycan notation: IUPAC condensed, linker removed
[1] = target: Fuc(a1-2)Gal(b1-4)[Fuc(a1-3)]GlcNAc
How it was run: (§1)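 Glycan array data came from 3228 arrays in the Consortium for Functional Glycomics database, and only arrays with an available protein sequence were kept. Glycan names were put into IUPAC-condensed notation, and columns mapping to the same glycan were averaged. The binding signal is a within-array Z-score, averaged across arrays of one protein sequence run at different concentrations or buffers and across linkers. A negative Z-score can be read as non-binding.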

[2] = target: Fuc(a1-2)[Gal(a1-3)]Gal(b1-3)GlcNAc(b1-2)Man(a1-3)[Fuc(a1-2)[Gal(a1-3)]Gal(b1-3)GlcNAc(b1-2)Man(a1-6)]Man(b1-4)GlcNAc(b1-4)GlcNAc
How it was run: as §1

[3] = target: Fuc(a1-2)[Gal(a1-3)]Gal(b1-4)[Fuc(a1-3)]GlcNAc
How it was run: as §1

[4] = target: Fuc(a1-2)[GalNAc(a1-3)]Gal
How it was run: as §1

[5] = target: Fuc(a1-2)[GalNAc(a1-3)]Gal(b1-4)[Fuc(a1-3)]GlcNAc
How it was run: as §1

[6] = target: Fuc(a1-3)[Gal(b1-4)]GlcNAc(b1-2)Man(a1-3)[Fuc(a1-3)[Gal(b1-4)]GlcNAc(b1-2)Man(a1-6)]Man(b1-4)GlcNAc(b1-4)GlcNAc
How it was run: as §1

[7] = target: Fuc(a1-3)[Gal(b1-4)]GlcNAc(b1-2)Man(a1-3)[Fuc(a1-3)[Gal(b1-4)]GlcNAc(b1-2)Man(a1-6)]Man(b1-4)GlcNAc(b1-4)[Fuc(a1-6)]GlcNAc
How it was run: as §1

[8] = target: Fuc(a1-3)[Gal(b1-4)]GlcNAc(b1-4)Gal(b1-4)[Fuc(a1-3)]GlcNAc
How it was run: as §1

[9] = target: Gal(a1-3)Gal(b1-4)GlcNAc(b1-2)Man
How it was run: as §1

[10] = target: Gal(a1-3)Gal(b1-4)GlcNAc(b1-3)GalNAc
How it was run: as §1

Gal(b1-3)Gal(b1-4)GlcNAc = target: Gal(b1-3)Gal(b1-4)GlcNAc
How it was run: as §1

[11] = target: Gal(b1-3)GlcNAc(b1-2)[Gal(b1-3)GlcNAc(b1-6)]Man(a1-6)[Gal(b1-3)GlcNAc(b1-2)Man(a1-3)]Man(b1-4)GlcNAc(b1-4)GlcNAc
How it was run: as §1

[12] = target: Gal(b1-4)GlcNAc(b1-2)Man(a1-3)[Gal(b1-4)GlcNAc(b1-2)Man(a1-6)][GlcNAc(b1-4)]Man(b1-4)GlcNAc(b1-4)[Fuc(a1-6)]GlcNAc
How it was run: as §1

[13] = target: Gal(b1-4)GlcNAc(b1-3)Gal(b1-4)GlcNAc(b1-3)Gal(b1-4)GlcNAc(b1-3)Gal(b1-4)GlcNAc(b1-2)Man(a1-3)[Gal(b1-4)GlcNAc(b1-3)Gal(b1-4)GlcNAc(b1-3)Gal(b1-4)GlcNAc(b1-3)Gal(b1-4)GlcNAc(b1-2)Man(a1-6)]Man(b1-4)GlcNAc(b1-4)[Fuc(a1-6)]GlcNAc
How it was run: as §1

[14] = target: Gal(b1-4)GlcNAc(b1-3)Gal(b1-4)GlcNAc(b1-3)Gal(b1-4)GlcNAc(b1-3)Gal(b1-4)GlcNAc(b1-2)[Gal(b1-4)GlcNAc(b1-3)Gal(b1-4)GlcNAc(b1-3)Gal(b1-4)GlcNAc(b1-3)Gal(b1-4)GlcNAc(b1-6)]Man(a1-6)[Gal(b1-4)GlcNAc(b1-3)Gal(b1-4)GlcNAc(b1-3)Gal(b1-4)GlcNAc(b1-3)Gal(b1-4)GlcNAc(b1-2)Man(a1-3)]Man(b1-4)GlcNAc(b1-4)[Fuc(a1-6)]GlcNAc
How it was run: as §1

[15] = target: Gal(b1-4)GlcNAc(b1-3)Gal(b1-4)GlcNAc(b1-3)Gal(b1-4)GlcNAc(b1-3)Gal(b1-4)GlcNAc(b1-3)Gal(b1-4)GlcNAc(b1-2)Man(a1-3)[Gal(b1-4)GlcNAc(b1-3)Gal(b1-4)GlcNAc(b1-3)Gal(b1-4)GlcNAc(b1-3)Gal(b1-4)GlcNAc(b1-3)Gal(b1-4)GlcNAc(b1-2)Man(a1-6)]Man(b1-4)GlcNAc(b1-4)GlcNAc
How it was run: as §1

[16] = target: Gal(b1-4)GlcNAc(b1-3)Gal(b1-4)GlcNAc(b1-3)Gal(b1-4)GlcNAc(b1-3)Gal(b1-4)GlcNAc(b1-3)Gal(b1-4)GlcNAc(b1-2)Man(a1-3)[Gal(b1-4)GlcNAc(b1-3)Gal(b1-4)GlcNAc(b1-3)Gal(b1-4)GlcNAc(b1-3)Gal(b1-4)GlcNAc(b1-3)Gal(b1-4)GlcNAc(b1-2)Man(a1-6)]Man(b1-4)GlcNAc(b1-4)[Fuc(a1-6)]GlcNAc
How it was run: as §1

[17] = target: Gal(b1-4)GlcNAc(b1-6)GalNAc
How it was run: as §1

Gal4S6S(b1-4)GlcNAc = target: Gal4S6S(b1-4)GlcNAc
How it was run: as §1

GalNAc(b1-4)GlcNAc = target: GalNAc(b1-4)GlcNAc
How it was run: as §1

[18] = target: GalNAc(b1-4)GlcNAc(b1-3)GalNAc(b1-4)GlcNAc
How it was run: as §1

GalNAc4S6S(b1-4)GlcNAc = target: GalNAc4S6S(b1-4)GlcNAc
How it was run: as §1

GalNAc6S(b1-4)GlcNAc = target: GalNAc6S(b1-4)GlcNAc
How it was run: as §1

[19] = target: Glc(a1-4)Glc(a1-4)Glc(a1-4)Glc
How it was run: as §1

[20] = target: GlcNAc(a1-4)Gal(b1-4)GlcNAc
How it was run: as §1

[21] = target: GlcNAc(b1-2)Man(a1-3)[GlcNAc(b1-2)Man(a1-6)]Man(b1-4)GlcNAc(b1-4)[Fuc(a1-6)]GlcNAc
How it was run: as §1

B1: HopZSSI-T (Helicobacter pylori), B5Z6D0 (protein)
chain: MGSSHHHHHHSSGLVPRGSHMENLYFQGEDNGFFISAGYQIGEAAQMVKNTGELKKLSDTYENLSNLLTNFNNLNQAVTNASSPSEINAAIDNLKANTQGLTGEKTNSPAYQAVYLALNAAVGLWNVIAYNVQCGPGNSSQQSVTFEGQPGHNSSSINCNLTGYNNGVSGPLSIDNFKQLNQAYQVLQQALKQGVPVLNNTNQKIEVKVTTQTNGQSSKETTTTTTTNDAQTLLQEASKMIDVLTTNCPWVNHNPGQNGGAPWGLIRQECVSGFATEFSAVTSMIKNAQEIVTQAQSLNANQNNQNAPQDFNPYTSADRAFAQNMLNHAQAQAKILELADQMKKDLNTIPSQFITNYLAACRIDGTTPSQGVTNNTWGAGCAYVEETITALNNSLAHFGTQAEQIKQSELLARTILDFRGSLSTLNSTYNSITTTASNTPNSPFLKNLISQSTNPNNPGGLQAVYQVNQSAYSQLLSATQELGHNPFRRIGLISSQT
glycan array binding signal (z-score) [1]: -0.221
glycan array binding signal (z-score) [2]: -0.111
glycan array binding signal (z-score) [3]: 0.174
glycan array binding signal (z-score) [4]: -0.229
glycan array binding signal (z-score) [5]: -0.057
glycan array binding signal (z-score) [6]: -0.248
glycan array binding signal (z-score) [7]: -0.378
glycan array binding signal (z-score) [8]: -0.536
glycan array binding signal (z-score) [9]: -0.247
glycan array binding signal (z-score) [10]: -0.615
glycan array binding signal (z-score) (Gal(b1-3)Gal(b1-4)GlcNAc): -0.409
glycan array binding signal (z-score) [11]: 0.014
glycan array binding signal (z-score) [12]: -0.305
glycan array binding signal (z-score) [13]: 1.74
glycan array binding signal (z-score) [14]: 0.699
glycan array binding signal (z-score) [15]: 2.12
glycan array binding signal (z-score) [16]: 1.86
glycan array binding signal (z-score) [17]: 1.25
glycan array binding signal (z-score) (Gal4S6S(b1-4)GlcNAc): -0.807
glycan array binding signal (z-score) (GalNAc(b1-4)GlcNAc): 2.32
glycan array binding signal (z-score) [18]: 0.498
glycan array binding signal (z-score) (GalNAc4S6S(b1-4)GlcNAc): 3.87
glycan array binding signal (z-score) (GalNAc6S(b1-4)GlcNAc): 9.12
glycan array binding signal (z-score) [19]: -0.263
glycan array binding signal (z-score) [20]: 0.109
glycan array binding signal (z-score) [21]: 0.081
